# Bioassay records: PubChem, National Center for Advancing Translational Sciences (NCATS)
# TDP1 block: blocks human tyrosyl-DNA phosphodiesterase 1. Potency, µM (doses to about 130 µM), inactives show at the top dose activity change, negative = inhibition, hits mostly inhibitors. recombinant TDP1, AlphaScreen DNA substrate cleavage. Q9NUW8. AID 485290. 350,000 tested, 0.28% active; further: nearly all actives have a fitted effect of over 40% in size
# Target sequence (Q9NUW8 whole entry, looked up): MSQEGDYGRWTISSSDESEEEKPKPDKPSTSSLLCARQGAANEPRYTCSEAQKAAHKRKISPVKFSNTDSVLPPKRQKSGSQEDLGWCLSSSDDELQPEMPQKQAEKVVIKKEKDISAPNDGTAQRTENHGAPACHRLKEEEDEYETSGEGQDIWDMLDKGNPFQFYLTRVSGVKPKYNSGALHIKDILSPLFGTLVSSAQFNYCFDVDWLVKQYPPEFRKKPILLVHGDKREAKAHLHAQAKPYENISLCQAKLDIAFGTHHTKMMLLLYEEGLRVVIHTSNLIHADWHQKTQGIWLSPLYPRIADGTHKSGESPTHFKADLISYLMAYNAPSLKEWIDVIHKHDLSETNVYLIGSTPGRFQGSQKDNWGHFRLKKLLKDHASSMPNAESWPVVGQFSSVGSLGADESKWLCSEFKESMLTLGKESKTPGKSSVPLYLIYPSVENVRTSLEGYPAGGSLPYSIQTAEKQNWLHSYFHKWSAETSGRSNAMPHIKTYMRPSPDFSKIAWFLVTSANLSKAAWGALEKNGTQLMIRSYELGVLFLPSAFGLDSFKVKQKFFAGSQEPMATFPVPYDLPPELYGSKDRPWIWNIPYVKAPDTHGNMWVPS
#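 Compounds were preincubated with Tdp1 (1 nM final) for 15 min at room temperature before substrate (15 nM final) started a 5 min reaction; beads (10 ug/ml final) were then added for 10 min before AlphaScreen detection.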
# RORgamma inh: ROR gamma (mouse) transcription inhibition; P51450; Drosophila S2 Gal4-RORgamma UAS-luciferase reporter, 20 h; Potency, µM (series often up to 53.6 µM), for inactives: at the top dose activity change, negative = inhibition, usual class: inhibitors; 310,000 tested, 5.4% active; AID 2551; further: nearly all actives have a fitted effect of over 60% in size
#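 Read-out: Photinus luciferase luminescence; inhibitors lower reporter signal. Insect Schneider cells with Gal4-ROR gamma fusion under metallothionein promoter, UAS reporter; 700 uM final copper sulfate induction, 20 hr, ambient temperature.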
# DT40 TDP1 CPT: DT40-hTDP1 cell growth loss with CPT; chicken DT40 Tdp1-/-;hTDP1 cells + 20 nM CPT, ATP luminescence, 48 h; Potency, µM (titrated, usually from 46.2 µM), for the others: at the top dose activity change, negative = growth inhibition, most hits filed as inhibitors; 420,000 tested, 12% active; further: nearly all actives have a fitted effect of over 55% in size
#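 Cell growth measured by CellTiter-Glo luminescence after a minimum 48 h, 37 C compound exposure with 20 nM CPT in Tdp1-knockout DT40 cells stably expressing hTDP1, seeded 400/well; qHTS titration format.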
# Gal4-VP16 FLuc: inhibits Gal4-VP16 luciferase reporter, ROR gamma counter-screen; 310,000 tested, 3.5% active; Drosophila S2 Gal4-VP16 UAS-luciferase, luminescence, 20 h; Potency, µM (highest dose often 53.6 µM), without a hit: at the highest dose activity, negative = inhibition, most hits filed as inhibitors;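 further: Gal4-VP16 expression switched on by copper sulfate through the metallothionein promoter; nearly all actives have a fitted effect of over 50% in size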
# TDP1 cell noCPT: qHTS for Inhibitors of human tyrosyl-DNA phosphodiesterase 1 (TDP1): qHTS in cells in absence of CPT | Potency, µM (titrated, usually from 46.2 µM), inactives show at the highest dose activity change, negative = growth inhibition, actives largely listed as inhibitors | DT40 Tdp1-/- hTDP1 cells, no CPT, ATP luminescence, 48 h | 420,000 tested, 15% active | AID 686978, 2013; further: nearly all actives have a fitted effect of over 55% in size
#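 Readout: luminescence from CellTiter-Glo after 30 min in the dark at RT. Cells: DT40 Tdp1-/- with stable hTDP1, 400/well. Exposure: compounds alone, ≥48 hr, 37 °C.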
# * hit, by the source's call; u = inconclusive; x = no result shown; [ ] = another dose, or the depositor's remark. Hits are enriched below; roughly 19% of the tested compounds scored in any of these assays. The call rests on the fitted dose curve; in most records, active means well fitted curve in the direction sought with a large enough effect; inconclusive means small, poorly fitted or top-dose-only effect, or another doubt; inactive means no such curve, though single readings can be large; an effect the other way counts as inactive or inconclusive. On the % scale 0 is the no-effect control and ±100 the full control effect; potency means the concentration at half of the fitted maximal effect.
SMILES,TDP1 block,RORgamma inh,DT40 TDP1 CPT,Gal4-VP16 FLuc,TDP1 cell noCPT
O=C(COC(=O)Cc1cccs1)Nc1ccc(F)c(F)c1F,-1%,-8%,-4%,2%,-6%
COC(=O)C1=C(CSc2nccn2C)NC(=O)NC1c1cc(C)ccc1C (stereo not given),6%,u,u,-30%,0%
Cc1onc(-c2c(F)cccc2Cl)c1C(=O)c1ccccc1O,0%,27%,-28%,-2%,u
Cc1cnc(CNc2ncncc2-c2ccccc2C(F)(F)F)cn1,40µM*,2%,u,-5%,-28%
Cc1cccc2cc(CN(CC3CCCO3)C(c3nnnn3Cc3ccco3)C(C)C)c(=O)[nH]c12 (stereo not given),7%,u,16µM*,-2%,15µM*
CCOc1ccc2[nH]c3c(c2c1)CNCC3,x,26%,u,4%,-1%
Cc1ccc(-c2nn(-c3ccccc3)cc2CO)cc1,x,11%,13%,-11%,4%
CN(CC1CCCO1)S(=O)(=O)c1ccc(C(=O)Nc2ccccc2F)cc1 (stereo not given),x,x,1%,x,u
COC(=O)c1cc2sc(Cl)cc2n1Cc1nc(-c2ccccc2C)oc1C,-2%,x,7%,x,9%
CCc1ccccc1NC(=S)NCCSc1ccc(Cl)cc1,1%,1.1µM*,u,7.1µM*,u
O=C(NC(=S)N1CCN(c2ccccn2)CC1)c1ccco1,1%,0.18µM*,1%,3.2µM*,-10%
CC(C)C(=O)N1c2nc(C(C)C)nn2C2(CCCCC2)[C@@H]2CCCC[C@@H]21,-3%,x,6.5µM*,x,4.6µM*
Cc1ccc2nc(-c3ccc(NC(=O)COC(=O)c4cncc(Br)c4)cc3)sc2c1,8%,1.3µM*,6%,10µM*,-13%
CC1(C(=O)Nc2ccc(Cl)cc2)Cc2c(-c3cccc(C(N)=O)c3)ccnc2O1 (stereo not given),x,x,3.7µM*,x,5.8µM*
Cc1cc(NC(=O)CSc2nnc(-c3ccccc3)c(-c3ccccc3)n2)no1,-8%,-11%,3.7µM*,16%,5.2µM*
CCOC(=O)CSc1nnc(C)c(C)n1,x,x,3%,x,10%
Nc1nn(S(=O)(=O)c2ccccc2)cc1-c1ccc([N+](=O)[O-])cc1,-3%,u,u,35µM*,u
COc1ccc2c(c1)CCC(C)N2C(=O)C(=O)c1c[nH]c2ccccc12 (stereo not given),5%,9%,21µM*,-4%,u
CCOC(=O)c1sc(SC)c2c1CCC/C2=N/OC,0%,5%,4%,11%,-1%
CCOc1ncccc1C(=O)NCCc1ccc(S(N)(=O)=O)cc1,-13%,-19%,0%,11%,-2%
Nc1ccc(C=O)cc1,x,x,-20%,x,-10%
NCCC(=O)N[C@@H](Cc1cnc[nH]1)C(=O)O,10%,u,11%,1%,-6%
COc1ccccc1N1CCN(S(=O)(=O)c2c(C)nc3sc(C)c(C)n3c2=O)CC1,-8%,x,21µM*,x,21µM*
COc1ccc(C(=O)OCC(=O)NC23CC4CC(CC(C4)C2)C3)c(O)c1,x,x,23µM*,x,u
COc1cc(NC(=O)C2CCN(S(=O)(=O)c3cccc4nonc34)CC2)cc(OC)c1,3%,u,-2%,-6%,-6%
COC(=O)[C@]12CCCCC=C1N(CCc1ccc(OC)c(OC)c1)C(=O)[C@H](CC(=O)NCc1cccc3ccccc13)C2,x,x,10µM*,x,9.2µM*
Cc1cc(C)n(CC(O)CN(c2ccccc2)S(=O)(=O)c2ccccc2)n1 (stereo not given),2%,5%,-8%,1%,u
O=C(/C=C/c1ccco1)Nc1ccccc1C(=O)O,14µM*,u,7%,u,-9%
CCc1cc(=O)oc2c(C)c3c(cc12)CN(CCc1ccccc1)CO3,6%,x,u,x,u
O=C(NCc1ccccn1)c1cn(-c2ccccc2)nc1-c1ccc(Cl)cc1,3%,37%,u,0%,26µM*
